Data as given in PubChem BioAssay (NCI).
The panel holds about 83,000 compounds, 20% with a hit somewhere; the sample as a whole holds those more often.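 Each cell line was grown in a 96-well plate and treated with one concentration of compound for 48 hours. Values below 10 were considered active.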 Values without a mark were called inactive. Activity calls are given as the source filed them.

These compounds were tested on SR leukemia (assay: NCI-60 one-dose screen, 48 h (100 = growth as untreated, 0 = no growth, -100 = all killed)). Settings: 10 µM unless noted.
With CCN(CC)c1ccc2cc(NC(=O)OCCNC(=O)CCNC(=O)[C@H](CC(C)C)NC(=O)C(C)(C)NC(=O)C(C)(C)NC(=O)[C@H](CC(C)C)NC(=O)CCNC(=O)C(C)(C)NC(=O)[C@H](CC(C)C)NC(=O)CCNC(=O)[C@@](C)(CC)NC(=O)[C@H](C)NC(=O)CCNC(=O)C(C)(C)NC(=O)[C@H](C)NC(=O)[C@@H]3CCCN3C(=O)[C@@](C)(CC)NC(=O)[C@H](Cc3ccccc3)NC(=O)C3CCCN3C(=O)C(C)(C)NC(=O)C3CCCN3C(=O)C(C)(C)NC(C)=O)c(=O)oc2c1 (stereo partly drawn) the growth was -52.9% (active).
For COc1cc(NCc2cn(-c3ccc(C(=O)O)cc3)nc2-c2ccc(C(=O)O)cc2)cc(OC)c1OC, the growth was 114%.
For CC(C)CCSc1nc(N)nc2nc[nH]c12, the growth was 89.8%.
